# Bioassay records from PubChem.
# Hits are enriched below; roughly 3.3% of the tested compounds scored in any of these assays.
# 14-3-3 Bad PPI: inhibitors of 14-3-3 zeta/Bad binding, primary screen, biochemical, TR-FRET, bovine 14-3-3 zeta. 14-3-3 protein zeta/delta (Bos taurus), P63103. TR-FRET 14-3-3zeta/Dy647-pBad peptide displacement, 1 h. inhibition, % at 21.7 µM. hit rate 0.71% among 220,000. AID 781, 2007;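 active = inhibition above about 70%, limit read from the data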;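 also: 0% = full 14-3-3 plus peptide FRET controls and 100% = background without 14-3-3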
# Target sequence (P63103 whole entry, looked up): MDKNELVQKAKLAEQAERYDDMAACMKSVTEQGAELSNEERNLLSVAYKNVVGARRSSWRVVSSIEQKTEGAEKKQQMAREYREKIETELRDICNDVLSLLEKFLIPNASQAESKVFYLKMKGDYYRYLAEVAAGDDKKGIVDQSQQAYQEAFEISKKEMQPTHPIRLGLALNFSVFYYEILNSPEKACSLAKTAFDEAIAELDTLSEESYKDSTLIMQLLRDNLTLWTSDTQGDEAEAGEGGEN
# eIF4E 4G PPI: eIF4E–eIF4G protein interaction inhibitors, primary screen, biochemical, uHTS, TR-FRET, eIF4GI fragment; Eukaryotic translation initiation factor 4E (Mus musculus) + Eukaryotic translation …; hit rate 0.37% among 220,000; TR-FRET eIF4E-eIF4GI(517-606) binding, 2 h; inhibition, % at 21.7 µM;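 also: 0% = full FRET control wells and 100% = background wells lacking eIF4GI fragment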
# Mcl1 Bid PPI: Mcl-1/Bid binding inhibitors, primary screen, biochemical, TR-FRET, 1536-well; inhibition, % at 21.7 µM; TR-FRET Mcl-1/Bid-Dy647 peptide binding; Induced myeloid leukemia cell differentiation protein Mcl-1 (Homo sapiens), Q07820; hit rate 0.97% among 220,000; AID 1021, 2008;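 active = compounds that cut the binding signal by more than half at the single screening dose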;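 also: His-tagged Mcl-1 with europium anti-His antibody binding Bid BH3 peptide; 0% = Mcl-1 plus peptide wells and 100% = peptide-only wells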
# Target sequence (Q07820 whole entry, looked up): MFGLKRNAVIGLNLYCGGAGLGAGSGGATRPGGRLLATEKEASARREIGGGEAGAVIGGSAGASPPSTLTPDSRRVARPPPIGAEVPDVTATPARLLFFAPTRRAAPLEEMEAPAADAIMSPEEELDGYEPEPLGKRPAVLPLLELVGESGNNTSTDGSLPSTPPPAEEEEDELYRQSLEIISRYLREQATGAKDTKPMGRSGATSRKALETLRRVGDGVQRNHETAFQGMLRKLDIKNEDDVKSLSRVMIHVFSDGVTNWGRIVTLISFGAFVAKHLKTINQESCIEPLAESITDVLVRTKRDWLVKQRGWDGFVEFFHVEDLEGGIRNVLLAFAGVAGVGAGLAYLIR
# NCF1 inh: p47phox/p22phox peptide binding inhibitors, primary screen, biochemical, uHTS, NADPH oxidase regulatory subunit; inhibition, % at 24.7 µM; fluorescence polarization, 2 h; Neutrophil cytosol factor 1 (Homo sapiens), P14598; hit rate 0.53% among 220,000; AID 1274, 2008;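 also: 0% = p47phox with labelled peptide and 100% = labelled peptide alone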
# Mcl-1 Bim block: inhibitors of Bim peptide binding to Mcl-1, primary screen, biochemical, bead-based flow cytometry, multiplex; hit rate 0.1% among 190,000; inhibition, % at 10 µM; AID 1009, 2008; Bim peptide-Mcl-1 binding; in the data active = inhibition above about 40%;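 also: 0% = no compound tracer wells and 100% = peptide blocker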
# Mcl1 Noxa PPI: Mcl-1/Noxa binding inhibitors, primary screen, biochemical, TR-FRET, 1536-well | TR-FRET Mcl-1/Noxa peptide binding, 2 h | hit rate 1.5% among 220,000 | AID 1022, 2008 | inhibition, % at 21.7 µM;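 active = compounds that cut the protein-peptide binding signal by more than 50% relative to plate controls in a single-dose test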;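 also: His-tagged Mcl-1 with rhodamine Noxa BH3 peptide and terbium anti-His antibody; 0% = Mcl-1 plus Noxa peptide wells and 100% = peptide-only wells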
# Starred values were filed as active, the others as inactive; . = not tested or not shown; ! = a repeat was not active; [ ] = remark or other dose.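 The calls were made as follows, unless noted: active = inhibition above about 30% (limit read from the data); inactive = the rest.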
SMILES,14-3-3 Bad PPI,eIF4E 4G PPI,Mcl1 Bid PPI,NCF1 inh,Mcl-1 Bim block,Mcl1 Noxa PPI
CS(=O)(=O)c1nc2ccccc2n1Cc1ccccc1,19.7,0.1,2.0,-2.8,0.0,-0.7
O=C(NCc1n[nH]c(=S)n1-c1ccc(Cl)c(Cl)c1)c1ccc(S(=O)(=O)N2CCOCC2)cc1,-16.4,1.2,-22.8,-5.1,1.0,8.8
CCOC(=O)CNC(=O)CSc1nnc(SCC(=O)NCC(=O)OCC)s1,-10.0,-7.2,-46.8,-6.0,-1.0,-3.4
O=C(Cc1cccs1)N1CCN(S(=O)(=O)c2ccccc2)CC1,-6.9,1.2,97.3*,-6.4,-2.0,13.7
O=C(NCc1cccs1)C1CCCN1C(=O)Nc1ccc(F)cc1 (centres undefined),0.0,-0.2,-54.4,-10.1,.,8.6
O=C(O)CCSc1nnc(SCC(=O)NCC(F)(F)F)s1,7.4,56.2*,-35.0,-7.7,-4.0,14.1
COc1nccc(Nc2ccccc2)c1C#N,.,.,-0.8,44.1*,4.0,-6.4
Fc1ccc(Nc2nc(-c3ccncc3)cs2)cc1,-7.3,-2.1,-10.4,-7.0,-2.0,50.7*
Cc1ccc(-c2nnn(CC(=O)N(c3cnc4ccccc4c3)C(C(=O)NC3CCCC3)c3ccncc3)n2)o1 (centres undefined),38.4,4.5,21.2,25.0,-2.0,0.6
CCOC(=O)c1nnn(-c2nonc2N)c1CSc1nnc(N)s1,-15.9,-2.2,-13.9,3.6,-2.0,-1.7
O=C(/C=C/c1ccc2c(c1)OCO2)Nc1nc2ccc(F)cc2s1,27.4,-1.8,61.1*,-5.0,.,70.8*
COc1ccc(C(CCN2CCOCC2)c2c(O)cc(OC)cc2OC)cc1 (centres undefined),-2.9,0.1,-47.0,-10.8,.,-8.2
N#C/C(=C/c1ccc2c(c1)OCO2)C(=O)Nc1ccc(O)cc1,-7.2,-0.7,-59.2,-3.9,1.0,-2.3
COc1cc(OC)nc(NC(=O)CSc2nc3ccccc3o2)n1,3.7,2.8,-14.4,4.3,4.0,17.2
COc1cc(/C=C/C(=O)OCC(=O)Nc2ccc(C)cc2[N+](=O)[O-])ccc1O,34.6,6.0,-35.8,10.3,3.0,54.9*
NS(=O)(=O)c1ccc(NC(=O)C2C3C=CC(C3)C2C(=O)O)cc1 (centres undefined),-8.6,0.2,-20.9,-11.1,2.0,-9.1
Cc1ccccc1OCc1n(CC(=O)OC2CC(C)CCC2C(C)C)c2ccccc2[n+]1C (centres undefined),-12.3,4.2,-2.1,38.6*!,-4.0,-10.0
COc1ccccc1NC(=O)CSCC(N)=O,3.7,-5.5,5.5,-7.2,-4.0,-15.2
C=CCn1c(-c2cc(OC)c(OC)c(OC)c2)n[nH]c1=S,-8.5,43.9*,-66.8,-2.9,1.0,15.9
CN(C)c1ccc(/C=N/NC(=O)c2cc(-c3ccc4c(c3)OCO4)n[nH]2)cc1,1.1,2.5,1.3,-12.4,.,59.8*
CCOC(=O)N1CCN(C(=O)c2cccn3c(=O)c4c5c(sc4nc23)CCCC5)CC1,-8.1,-5.8,-17.6,-13.4,-3.0,12.4
O=c1[nH]c2c(s1)C(c1cccnc1)C1C3CCC(C3)C1S2 (centres undefined),1.9,-13.5,-46.8,-8.5,.,-8.5
Cc1ccc(-n2c(O)c(C=NC3CCS(=O)(=O)C3)c3ccccc3c2=O)c(C)c1 (centres undefined),-1.1,-3.1,-14.2,-8.6,.,8.7
Cc1ccc2c(c1)NC(=O)c1cccnc1N2,6.1,11.7,-76.0,-21.9,-2.0,76.9*
O=[N+]([O-])c1ccc(C2Nc3cccc4cccc(c34)N2)cc1,1.2,6.0,-63.6,2.9,-9.0,67.4*
SMILES,14-3-3 Bad PPI,eIF4E 4G PPI,Mcl1 Bid PPI,NCF1 inh,Mcl-1 Bim block,Mcl1 Noxa PPI
COc1ccccc1Nc1nc(-c2sc(NC(=O)c3ccccc3)nc2C)cs1,20.3,-1.6,-32.2,-4.8,0.0,26.5
O/N=C1\CCCc2c1nc(-c1ccccc1F)n2O,-2.1,2.5,-66.3,-5.4,.,5.7
Cc1ccc(-c2cn(-c3ccccc3)c(SCC(N)=O)n2)cc1C,-1.4,-6.7,86.9*,-14.6,-7.0,17.1
COc1ccc(-c2csc(Nc3ccc(S(N)(=O)=O)cc3)n2)cc1,70.0*[fluorescence artefact?],12.9,-4.8,-20.8,1.0,52.7*
O=C(O)c1ccc(-c2nc(-c3ccc(Cl)c(Cl)c3)cs2)cc1,7.5,1.9,5.3,-11.5,-1.0,-2.5
CCOC(=O)CSc1nnc(CSc2nc3ccccc3s2)n1C,9.4,8.0,-1.9,1.7,-1.0,4.0
CC(C)Cc1ccc(/C(=N/O)C(=O)O)s1,3.3,0.3,-28.7,58.5*,-2.0,-3.3
COc1cc(NC(=O)COC(=O)c2ccc(S(=O)(=O)N3CC(C)CC(C)C3)cc2)c(C)cc1[N+](=O)[O-] (centres undefined),54.6,0.7,36.4,39.5*,2.0,29.2
O=C(Nc1ccc2c(c1)OCCO2)c1cccc2nc3ccccc3nc12,9.7,3.1,21.2,21.5,6.0,62.1*
CNc1ccc(Br)cc(C(=O)/C=C/c2ccc(OC)cc2)c1=O,0.1,26.4,-2.1,-13.8,5.0,62.6*
CCN=c1scc(C)n1/N=C/c1cc(Br)c(O)c(OC)c1,-31.8,4.6,-16.6,-9.6,2.0,62.6*
COC(=O)c1cnn(-c2ccc(Cl)cc2)c1/C=N/NC(N)=S,-5.1,0.5,-16.8,-0.7,.,31.9
Cc1ccc(NC(=O)CSc2nc3ccccc3c3nc4ccccc4n23)cc1,53.5,-12.5,61.8*,27.2,1.0,19.9
O=C(CO/N=C/c1ccc(OC(F)F)cc1)NC1CCCCCC1,7.4,0.3,16.7,2.1,-2.0,8.8
Cc1ccc(-c2noc(-c3ccccc3C(=O)N3CCCC3)n2)cc1,-3.8,0.4,-13.6,-9.0,1.0,5.6
O=[N+]([O-])c1ccc(O)c(/C=N/Nc2ccc(Cl)nn2)c1,-11.9,-7.5,-4.5,-6.0,1.0,78.5*
